Source: PubChem (National Center for Advancing Translational Sciences (NCATS))
SW480 rereplic = inducers of DNA re-replication in SW480 colon cancer cells | Potency, µM (doses to about 46.1 µM), actives largely listed as activators | 1.8% of 340,000 active | SW480 DNA re-replication, Hoechst DNA content imaging, 48 h | AID 624297; further: nearly all actives have a fitted effect of over 55% in size
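250 cells/well; 23 nL cpd via pin tool; 48 hr, 37 C, 5% CO2; Hoechst 40 min; imager read of total nuclear intensity, ex 405/em 500-530 nm.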
KB-V1 MDR tox = kills drug-selected multidrug resistant KB-V1 cells. Potency, µM (doses to about 46.1 µM), usual class: cytotoxic. KB-V1 MDR cells viability, CellTiter-Glo, 72 h. 3.4% of 400,000 active; further: nearly all actives have a fitted effect of over 60% in size
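KB-V1 cells (P-gp-expressing MDR subline of KB-3-1) in phenol-red-free DMEM with 10% FBS were exposed to library compounds over a concentration series for 72 h at 37 degrees C. Viability read by CellTiter-Glo luminescence; concentration-effect curves fitted after normalization.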
ALOX12 inh = blocks human arachidonate 12S-lipoxygenase; P18054; purified 12hLO, xylenol orange hydroperoxide absorbance; Potency, µM (highest dose often 108 µM), usual class: inhibitors; 1.1% of 580,000 active; AID 1671190
Target sequence (P18054 whole entry, looked up): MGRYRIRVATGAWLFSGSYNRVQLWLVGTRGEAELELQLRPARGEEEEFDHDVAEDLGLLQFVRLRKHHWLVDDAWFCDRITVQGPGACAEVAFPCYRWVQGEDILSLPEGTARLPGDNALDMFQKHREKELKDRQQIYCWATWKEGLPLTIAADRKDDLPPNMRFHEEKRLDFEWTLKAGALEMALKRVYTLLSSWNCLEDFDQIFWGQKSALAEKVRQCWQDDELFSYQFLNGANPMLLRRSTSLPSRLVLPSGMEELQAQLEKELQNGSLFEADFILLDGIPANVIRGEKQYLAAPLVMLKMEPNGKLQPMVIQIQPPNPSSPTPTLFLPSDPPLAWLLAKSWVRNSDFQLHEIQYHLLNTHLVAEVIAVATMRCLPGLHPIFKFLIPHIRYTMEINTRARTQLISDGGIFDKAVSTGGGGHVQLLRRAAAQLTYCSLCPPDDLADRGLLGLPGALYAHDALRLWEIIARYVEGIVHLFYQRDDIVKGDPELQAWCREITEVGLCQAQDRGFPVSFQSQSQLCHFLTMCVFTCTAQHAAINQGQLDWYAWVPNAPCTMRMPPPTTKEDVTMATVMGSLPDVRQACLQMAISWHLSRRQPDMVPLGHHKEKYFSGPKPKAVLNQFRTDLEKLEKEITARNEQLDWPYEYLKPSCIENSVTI
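Purified human 12hLO (150 nM final) in 25 mM Hepes, 0.01% Triton X-100, pH 7.0 was preincubated 15 min at room temperature with compound. Then 40 uM arachidonic acid was added, 30 min. Hydroperoxide was read by Fe-XO absorbance ratio 573/405 nm.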
PINK1 modulator = PINK1 expression modulation; PINK1 immunofluorescence, high-content cytometry, 24 h; Potency, µM (top dose mostly 76.6 µM), most hits filed as activators; 0.2% of 410,000 active; active means well fitted activation curve with a large enough effect; inconclusive means small, poorly fitted or top-dose-only effect; cell line not stated here; further: nearly all actives have a fitted effect of over 65% in size
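Decision-based qHTS: stable cells, 24 h exposure to five compound concentrations, CCCP as control. Fixed cells stained for PINK1 plus nuclear, mitochondrial and cell markers, cytometer read.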
KB-3-1 tox = KB-3-1 parental cell cytotoxicity; KB-3-1 viability, CellTiter-Glo ATP luminescence, 72 h; Potency, µM (titrated, usually from 46.1 µM), usual class: cytotoxic; 1.4% of 400,000 active; further: nearly all actives have a fitted effect of over 60% in size
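Screening of KB-3-1 cells (DMEM, 10% FBS, phenol-red free) ran from lowest to highest compound concentration; after 72 h at 37 °C viability was read luminescently and curves fitted.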
MCF10A rereplic = induces DNA re-replication in MCF 10a normal breast cells | MCF 10A DNA re-replication, Hoechst nuclear intensity, 48 h | Potency, µM (series often up to 46.1 µM), hits mostly activators | 2.9% of 350,000 active; further: nearly all actives have a fitted effect of over 50% in size
Each line names hits and unclear results; the compound was inactive in the other large screens; ! = a repeat was not active. A selection: hits, their analogues and other compounds. The true share with any hit is near 5.8%. Unless noted, the call rests on the fitted dose curve; in most records, active means well fitted curve in the direction sought with a large enough effect; inconclusive means small, poorly fitted or top-dose-only effect, or another doubt; inactive means no such curve, though single readings can be large; an effect the other way counts as inactive or inconclusive.

CCOC(=O)C1CCN(C(=O)Cc2cccn2-c2ccc(F)cc2)CC1	none (no result: SW480 rereplic, KB-V1 MDR tox, PINK1 modulator, KB-3-1 tox, MCF10A rereplic)
Cn1c(N=Nc2ccccc2)nc2ccccc21	SW480 rereplic inconclusive, KB-V1 MDR tox 8.2µM, ALOX12 inh inconclusive, MCF10A rereplic inconclusive
CCC(C)c1ccc(NC(=O)c2ccccc2OC)cc1 (stereo unspecified)	none (no result: SW480 rereplic, KB-V1 MDR tox, PINK1 modulator, KB-3-1 tox, MCF10A rereplic)
O=S(=O)(Cc1ccccc1)N1CCC(c2nc(-c3cccs3)no2)CC1	KB-V1 MDR tox 21µM
Cc1ccc(-c2c(C(=O)NCc3ccc(F)cc3)oc(=O)c3ccccc23)cc1	KB-V1 MDR tox 16µM!
Cc1[nH]c2ccccc2c1C1=NNC(=Nc2ccc(F)cc2)SC1	SW480 rereplic inconclusive, ALOX12 inh inconclusive, PINK1 modulator inconclusive, KB-3-1 tox inconclusive, MCF10A rereplic 21µM
Cc1ccc2cc(CN(CCN3CCOCC3)Cc3nnnn3Cc3ccco3)c(=O)[nH]c2c1C	none
N#Cc1ccc(/C=C\c2nccc3c2[nH]c2ccccc23)cc1	SW480 rereplic 2.1µM, PINK1 modulator inconclusive, MCF10A rereplic inconclusive
Cc1nn(CC(=O)N2CCc3ccccc32)c(C)c1S(=O)(=O)N1CCCC(C(=O)NC2CC2)C1 (stereo unspecified)	none (no result: SW480 rereplic, KB-V1 MDR tox, PINK1 modulator, KB-3-1 tox, MCF10A rereplic)
Cc1cc(C)c2[nH]c(=O)c(CN(Cc3nnnn3C3CCCC3)C3CCCCC3)cc2c1	none (no result: ALOX12 inh)
CC(C)C(NC(=O)CSc1nc2cc([N+](=O)[O-])ccc2o1)c1ccccc1 (stereo unspecified)	none (no result: SW480 rereplic, KB-V1 MDR tox, PINK1 modulator, KB-3-1 tox, MCF10A rereplic)
N#Cc1c(C(F)(F)F)cc(-c2ccccc2)[nH]c1=O	KB-V1 MDR tox inconclusive, MCF10A rereplic inconclusive
O=C(NC1CCC(C(F)(F)F)CC1)C1CCCCC1 (stereo unspecified)	none (no result: SW480 rereplic, KB-V1 MDR tox, PINK1 modulator, KB-3-1 tox, MCF10A rereplic)
COc1cc(COC(=O)c2ccc(S(=O)(=O)N3CCOCC3)cc2)ccc1OC(F)F	none (no result: SW480 rereplic, KB-V1 MDR tox, PINK1 modulator, KB-3-1 tox, MCF10A rereplic)
Cc1ccn2c(-c3n[nH]c(=S)n3C)c(C)nc2c1	ALOX12 inh 45µM
CCN(Cc1cc2ccccc2[nH]c1=O)C(=O)c1cccc(Cl)c1	none (no result: SW480 rereplic, KB-V1 MDR tox, PINK1 modulator, KB-3-1 tox, MCF10A rereplic)
CCOC(=O)[C@]12CCCC=C1N(Cc1ccc3c(c1)OCO3)C(=O)[C@H](CC(=O)NCCc1ccccc1OC)C2	KB-V1 MDR tox 23µM, KB-3-1 tox inconclusive (no result: SW480 rereplic, MCF10A rereplic)
COc1ccccc1N1CCN(S(=O)(=O)c2ccc([N+](=O)[O-])cc2)CC1	none (no result: SW480 rereplic, MCF10A rereplic)
CCOC(=O)CSc1nc(-c2ccccc2)cc(C(F)(F)F)c1C#N	none (no result: SW480 rereplic, MCF10A rereplic)
COc1ccc(-c2csc(NC(=S)NC(=O)c3ccc4ccccc4c3)n2)cc1OC	SW480 rereplic 14.6µM, KB-V1 MDR tox inconclusive, ALOX12 inh inconclusive, KB-3-1 tox inconclusive, MCF10A rereplic inconclusive
CN(C(=O)c1cccnc1)c1nc(-c2ccccc2)cs1	KB-V1 MDR tox 20.6µM
O=C1NCCN2CC3(CCN(C(=O)COc4ccc(F)cc4)CC3)CC12 (stereo unspecified)	none (no result: SW480 rereplic, KB-V1 MDR tox, PINK1 modulator, KB-3-1 tox, MCF10A rereplic)
COc1ccc(NC(=S)N(CCC(C)C)C2CCN(C(C)C)CC2)cc1Cl	SW480 rereplic 20.6µM, ALOX12 inh inconclusive, MCF10A rereplic inconclusive
O=C(NCCCc1ccccc1)C1CC(=O)N(c2ccc3c(c2)OCCO3)C1 (stereo unspecified)	KB-V1 MDR tox 23.1µM
Cc1nc2cc(NC(=O)COc3ccc(Cl)cc3Cl)ccc2o1	none (no result: SW480 rereplic, KB-V1 MDR tox, PINK1 modulator, KB-3-1 tox, MCF10A rereplic)
C=CCSC1=N/C(=C\C=C\c2ccccc2)C(=O)S1	ALOX12 inh 14µM (no result: SW480 rereplic, KB-V1 MDR tox, PINK1 modulator, KB-3-1 tox, MCF10A rereplic)
COc1ccccc1-c1cc(N2CCOCC2=O)c2cncn2c1	none (no result: SW480 rereplic, KB-V1 MDR tox, PINK1 modulator, KB-3-1 tox, MCF10A rereplic)
Cn1c(-c2sccc2OCc2ccccc2)n[nH]c1=S	ALOX12 inh inconclusive
CCc1nnc(NC(=O)CSc2nc3c(cc2C#N)CCC3)s1	SW480 rereplic inconclusive
Cc1cc(N=Cc2c(O)ccc3ccccc23)no1	KB-V1 MDR tox inconclusive, ALOX12 inh inconclusive
CC(C)C/C=N/NC(=O)c1ccccc1	none (no result: SW480 rereplic, KB-V1 MDR tox, PINK1 modulator, KB-3-1 tox, MCF10A rereplic)
Cc1onc(-c2c(F)cccc2Cl)c1C(=O)NC(=S)NC1CCS(=O)(=O)C1 (stereo unspecified)	KB-V1 MDR tox 23µM
COc1cc(/C=C(/C#N)c2ccc(Cl)cc2)ccc1OC(C)C	none (no result: SW480 rereplic, KB-V1 MDR tox, PINK1 modulator, KB-3-1 tox, MCF10A rereplic)
Cc1cc(C)c(C(=O)/C=C/c2ccc(C(C)C)cc2)c(=O)[nH]1	SW480 rereplic inconclusive, KB-V1 MDR tox 16.4µM, MCF10A rereplic 13µM
Cc1nc(Sc2ccc(Cl)cc2)c(C#N)c(C)c1[N+](=O)[O-]	SW480 rereplic inconclusive, KB-V1 MDR tox inconclusive, MCF10A rereplic 18µM
NCCC1C2CC3CC(C2)CC1C3 (stereo unspecified)	none (no result: SW480 rereplic, KB-V1 MDR tox, PINK1 modulator, KB-3-1 tox, MCF10A rereplic)
